# Experimental data reported in PubChem BioAssay (NCI).
# “And” between values parts separate entries of the source, which are not always exact repeats. Equal values may be shown once. The panel holds about 83,000 compounds, 20% with a hit somewhere; the sample as a whole holds those more often.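 How to read the values: 0–100, growth inhibition (40 = 60% inhibited); 0, no net growth; -100 to 0, cell death (-40 = 40% of starting cells died; -100 = all dead).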 Values without a mark were called inactive. The source made the active and inactive calls. The calls were made as follows: active = growth percent below 10; inactive = the rest.
# Legend:
# Assay in all cases: NCI-60 one-dose screen, 48 h (100 = growth as untreated, 0 = no growth, -100 = all killed)
# NCI-H23 lung = system: NCI-H23 lung
# NCI-H226 lung = system: NCI-H226 lung
# NCI-H322M lung = system: NCI-H322M lung
# HOP-62 NSCLC = system: HOP-62 NSCLC
# NCI-H460 lung = system: NCI-H460 lung
# HOP-92 NSCLC = conditions: 10 µM unless noted
# NCI-H522 lung = conditions: 10 µM unless noted
# A549/ATCC NSCLC = system: A549/ATCC NSCLC
# 786-0 renal = system: 786-0 renal
# COLO 205 colon = conditions: 10 µM unless noted
# DU-145 prostate = system: DU-145 prostate
# K-562 leukemia = system: K-562 leukemia
# MALME-3M melanoma = system: MALME-3M melanoma
# MDA-MB-231 breast = system: MDA-MB-231 breast
# RXF 393 renal = system: RXF 393 renal
# SF-268 CNS = system: SF-268 CNS
# SF-295 CNS = system: SF-295 CNS
# SF-539 CNS = system: SF-539 CNS
# UACC-257 melanoma = conditions: 10 µM unless noted
# M14 melanoma = conditions: 10 µM unless noted
smiles,measurement,setting,value
CCN(CC)CCNC(=O)c1ccc(NCN2C(=O)NC(c3ccccc3)(c3ccccc3)C2=O)cc1,growth,NCI-H23 lung; 10 µM unless noted,97.1% and 103%
same,growth,NCI-H226 lung; 10 µM unless noted,95.6% and 100%
same,growth,NCI-H322M lung; 10 µM unless noted,112% and 106%
same,growth,HOP-62 NSCLC; 10 µM unless noted,116% and 99.7%
same,growth,NCI-H460 lung; 10 µM unless noted,101% and 114%
same,growth,HOP-92 NSCLC,86.2% and 105%
same,growth,NCI-H522 lung,108% and 106%
same,growth,A549/ATCC NSCLC; 10 µM unless noted,95.3% and 107%
same,growth,786-0 renal; 10 µM unless noted,101% and 115%
same,growth,COLO 205 colon,124% and 103%
same,growth,DU-145 prostate; 10 µM unless noted,108% and 122%
same,growth,K-562 leukemia; 10 µM unless noted,110% and 108%
same,growth,MALME-3M melanoma; 10 µM unless noted,96.1%
same,growth,MDA-MB-231 breast; 10 µM unless noted,114% and 103%
same,growth,RXF 393 renal; 10 µM unless noted,106% and 118%
same,growth,SF-268 CNS; 10 µM unless noted,102% and 101%
same,growth,SF-295 CNS; 10 µM unless noted,94.1%
same,growth,SF-539 CNS; 10 µM unless noted,104%
same,growth,UACC-257 melanoma,100% and 106%
CCc1ccccc1-n1[nH]c(C)c(C=N)c1=O,growth,NCI-H23 lung; 10 µM unless noted,102%
same,growth,NCI-H226 lung; 10 µM unless noted,89%
same,growth,NCI-H322M lung; 10 µM unless noted,106%
same,growth,HOP-62 NSCLC; 10 µM unless noted,135%
same,growth,NCI-H460 lung; 10 µM unless noted,109%
same,growth,HOP-92 NSCLC,98.6%
same,growth,NCI-H522 lung,102%
same,growth,A549/ATCC NSCLC; 10 µM unless noted,126%
same,growth,786-0 renal; 10 µM unless noted,112%
same,growth,COLO 205 colon,120%
same,growth,DU-145 prostate; 10 µM unless noted,118%
same,growth,K-562 leukemia; 10 µM unless noted,96.5%
same,growth,MALME-3M melanoma; 10 µM unless noted,94.4%
same,growth,MDA-MB-231 breast; 10 µM unless noted,106%
same,growth,RXF 393 renal; 10 µM unless noted,103%
same,growth,SF-268 CNS; 10 µM unless noted,114%
same,growth,SF-295 CNS; 10 µM unless noted,99.3%
same,growth,SF-539 CNS; 10 µM unless noted,100%
same,growth,UACC-257 melanoma,116%
O=c1[nH]c(=S)[nH]n1C(=S)n1[nH]c(=S)[nH]c1=O,growth,NCI-H23 lung; 10 µM unless noted,110%
same,growth,NCI-H226 lung; 10 µM unless noted,85%
same,growth,NCI-H322M lung; 10 µM unless noted,96.8%
same,growth,HOP-62 NSCLC; 10 µM unless noted,97.2%
same,growth,NCI-H460 lung; 10 µM unless noted,103%
same,growth,HOP-92 NSCLC,82.2%
same,growth,NCI-H522 lung,84.6%
same,growth,A549/ATCC NSCLC; 10 µM unless noted,93.6%
same,growth,786-0 renal; 10 µM unless noted,106%
same,growth,COLO 205 colon,111%
same,growth,DU-145 prostate; 10 µM unless noted,110%
same,growth,K-562 leukemia; 10 µM unless noted,98.8%
same,growth,MALME-3M melanoma; 10 µM unless noted,102%
same,growth,MDA-MB-231 breast; 10 µM unless noted,111%
same,growth,RXF 393 renal; 10 µM unless noted,95.6%
same,growth,SF-268 CNS; 10 µM unless noted,103%
same,growth,SF-295 CNS; 10 µM unless noted,97.8%
same,growth,SF-539 CNS; 10 µM unless noted,110%
same,growth,UACC-257 melanoma,108%
same,growth,M14 melanoma,105%
O=c1ccn2c(n1)OC1CC2OC1COC(c1ccccc1)(c1ccccc1)c1ccccc1 (centres undefined),growth,NCI-H23 lung; 10 µM,116%
same,growth,NCI-H23 lung; 100 µM,99.6%
same,growth,NCI-H226 lung; 10 µM,102%
same,growth,NCI-H226 lung; 100 µM,90.5%
same,growth,NCI-H322M lung; 10 µM,106%
same,growth,NCI-H322M lung; 100 µM,49.9%
same,growth,HOP-62 NSCLC; 10 µM,99.6%
same,growth,HOP-62 NSCLC; 100 µM,96.3%
same,growth,NCI-H460 lung; 10 µM,106%
same,growth,NCI-H460 lung; 100 µM,94.5%
same,growth,HOP-92 NSCLC,72.4% [100 µM]
same,growth,A549/ATCC NSCLC; 10 µM,93.5%
same,growth,A549/ATCC NSCLC; 100 µM,83%
same,growth,786-0 renal; 10 µM,113%
same,growth,786-0 renal; 100 µM,86.1%
same,growth,DU-145 prostate; 10 µM,115%
same,growth,DU-145 prostate; 100 µM,99.1%
same,growth,K-562 leukemia; 10 µM,102%
same,growth,K-562 leukemia; 100 µM,50.4%
same,growth,MALME-3M melanoma; 10 µM,119%
same,growth,MALME-3M melanoma; 100 µM,95%
same,growth,MDA-MB-231 breast; 10 µM,111%
same,growth,MDA-MB-231 breast; 100 µM,82.1%
same,growth,RXF 393 renal; 10 µM,107%
same,growth,RXF 393 renal; 100 µM,75.8%
same,growth,SF-268 CNS; 10 µM,119%
same,growth,SF-268 CNS; 100 µM,76.3%
same,growth,SF-295 CNS; 10 µM,118%
same,growth,SF-295 CNS; 100 µM,67.1%
same,growth,SF-539 CNS; 10 µM,110%
same,growth,SF-539 CNS; 100 µM,48.8%
same,growth,UACC-257 melanoma,93.8% [100 µM]
Oc1ccc(O)c(-c2ccccc2)c1,growth,NCI-H23 lung; 10 µM unless noted,63.1%
same,growth,NCI-H226 lung; 10 µM unless noted,54.9%
same,growth,NCI-H322M lung; 10 µM unless noted,42.9%
same,growth,HOP-62 NSCLC; 10 µM unless noted,46.6%
same,growth,NCI-H460 lung; 10 µM unless noted,19.7%
same,growth,HOP-92 NSCLC,85.8%
same,growth,NCI-H522 lung,-68.3% (active)
same,growth,A549/ATCC NSCLC; 10 µM unless noted,66.1%
same,growth,786-0 renal; 10 µM unless noted,65.6%
same,growth,COLO 205 colon,85.9%
same,growth,DU-145 prostate; 10 µM unless noted,77.6%
same,growth,K-562 leukemia; 10 µM unless noted,30.4%
same,growth,MALME-3M melanoma; 10 µM unless noted,84.6%
same,growth,MDA-MB-231 breast; 10 µM unless noted,66%
same,growth,RXF 393 renal; 10 µM unless noted,73.8%
same,growth,SF-268 CNS; 10 µM unless noted,53.7%
same,growth,SF-295 CNS; 10 µM unless noted,17.7%
same,growth,SF-539 CNS; 10 µM unless noted,46.3%
same,growth,UACC-257 melanoma,88.4%
O=C1C=CC(n2cc(F)c(=O)[nH]c2=O)O1 (centres undefined),growth,NCI-H23 lung; 10 µM unless noted,65.2%
same,growth,NCI-H226 lung; 10 µM unless noted,86%
same,growth,NCI-H322M lung; 10 µM unless noted,67.4%
same,growth,HOP-62 NSCLC; 10 µM unless noted,79.5%
same,growth,NCI-H460 lung; 10 µM unless noted,19.4%
same,growth,HOP-92 NSCLC,112%
same,growth,NCI-H522 lung,76.2%
same,growth,A549/ATCC NSCLC; 10 µM unless noted,50.7%
same,growth,786-0 renal; 10 µM unless noted,70.9%
same,growth,COLO 205 colon,59.4%
same,growth,DU-145 prostate; 10 µM unless noted,61%
same,growth,K-562 leukemia; 10 µM unless noted,52.1%
same,growth,MALME-3M melanoma; 10 µM unless noted,58.9%
same,growth,MDA-MB-231 breast; 10 µM unless noted,98.8%
same,growth,RXF 393 renal; 10 µM unless noted,99%
same,growth,SF-268 CNS; 10 µM unless noted,85.8%
same,growth,SF-295 CNS; 10 µM unless noted,94.5%
same,growth,SF-539 CNS; 10 µM unless noted,8.79% (active)
same,growth,UACC-257 melanoma,90.4%
same,growth,M14 melanoma,70.7%
